Test results taken from PubChem BioAssay AID1159580 (chemical genetic matrix, 2015).
Out of some 5,500 compounds screened, about 2,000 (36%) were called active. Not shown: some 18% with an inconclusive outcome. Cut-off read from the data, not from the text of the source: active = normalized growth mostly below about 0.91 (no sharp cut-off); inconclusive = no clear call, values can overlap the other calls; inactive = mostly above about 0.92. The list shows a part of the results.

Assay: chemical genetic growth profiling, strain panel (AID 1159580);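 note: tested at 20 µM; growth read once vehicle control cultures reached saturation at 30 °C; 1 = growth at the plate median or of vehicle wells; lower values mean less growth of the strain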
Settings: S. cerevisiae deletion strains, growth OD
[1] = locus YHR030C, strain SLT2, stronger effect = lower value
[2] = locus YHR079C, strain IRE1, stronger effect = lower value
[3] = locus YJL095W, strain BCK1, stronger effect = lower value
[4] = locus YJR066W, strain TOR1, stronger effect = lower value
[5] = locus YLR113W, strain HOG1, stronger effect = lower value
[6] = locus YNL183C, strain NPR1, stronger effect = lower value
[7] = locus YOR231W, strain MKK1, stronger effect = lower value
[8] = locus YPL256C, strain CLN2, stronger effect = lower value

Measured: normalized growth

COC(=O)C(c1ccccc1)C1CCCCN1 (stereo not drawn)
inactive: [1] 0.978 | [2] 0.975 | [3] 0.974 | [4] 0.934 | [5] 0.95 | [6] 0.891 | [7] 0.971 | [8] 0.972

O=C(NCCNCC(O)COc1ccc(O)cc1)N1CCOCC1 (stereo not drawn)
inactive: locus YAL040C, strain CLN3, stronger effect = lower value 0.976 | locus YCL061C, strain MRC1 (second series), stronger effect = lower value 1 | locus YDR150W, strain NUM1, stronger effect = lower value 0.993 | locus YDR363W, strain ESC2, stronger effect = lower value 1.01 | locus YER002W, strain NOP16, stronger effect = lower value 1.02 | locus YGR229C, strain SMI1, stronger effect = lower value 1.02 | locus YMR307W, strain GAS1, stronger effect = lower value 0.997 | locus YNL128W, strain TEP1, stronger effect = lower value 0.998 | locus YNL175C, strain NOP13, stronger effect = lower value 0.998 | locus YNL197C, strain WHI3, stronger effect = lower value 0.993 | locus YNL224C, strain SQS1, stronger effect = lower value 0.997 | locus YOR083W, strain WHI5 (second series), stronger effect = lower value 1.01 | locus YPL055C, strain LGE1, stronger effect = lower value 1.02 | locus YPL241C, strain CIN2, stronger effect = lower value 1

Cc1ccc(OS(=O)(=O)c2c(Cl)sc(Cl)c2Br)c([N+](=O)[O-])n1
inactive: locus YAR019C, strain CDC15, stronger effect = lower value 0.964 | locus YBL105C, strain PKC1, stronger effect = lower value 0.964 | locus YBR135W, strain CKS1, stronger effect = lower value 0.968 | locus YBR136W, strain MEC1, stronger effect = lower value 0.967 | locus YBR160W, strain CDC28, stronger effect = lower value 0.963 | locus YDL017W, strain CDC7, stronger effect = lower value 0.957 | locus YDL028C, strain MPS1, stronger effect = lower value 0.972 | locus YDL101C, strain DUN1, stronger effect = lower value 0.956 | locus YDL108W, strain KIN28, stronger effect = lower value 0.965 | locus YDL132W, strain cdc53, stronger effect = lower value 0.961 | locus YDL214C, strain PRR2, stronger effect = lower value 0.962 | locus YDR052C, strain DBF4, stronger effect = lower value 0.968 | locus YDR054C, strain cdc34, stronger effect = lower value 0.956 | locus YDR226W, strain ADK1, stronger effect = lower value 0.953 | locus YDR477W, strain SNF1, stronger effect = lower value 0.97 | locus YER123W, strain YCK3, stronger effect = lower value 0.952 | locus YER133W, strain GLC7, stronger effect = lower value 0.975 | locus YFL009W, strain cdc4, stronger effect = lower value 0.961 | locus YFL029C, strain CAK1, stronger effect = lower value 0.96 | locus YFR003C, strain YPI1, stronger effect = lower value 0.961 | locus YFR019W, strain FAB1, stronger effect = lower value 0.98 | locus YFR028C, strain CDC14, stronger effect = lower value 0.965 | locus YGR040W, strain KSS1, stronger effect = lower value 0.972 | locus YGR052W, strain FMP48, stronger effect = lower value 1 | locus YGR092W, strain DBF2, stronger effect = lower value 0.951 | [1] 0.961 | [2] 0.929 | locus YHR082C, strain KSP1, stronger effect = lower value 1.07 | locus YHR205W, strain SCH9, stronger effect = lower value 0.953 | locus YIL147C, strain SLN1, stronger effect = lower value 0.966 | [3] 0.968 | locus YJL128C, strain PBS2, stronger effect = lower value 0.909 | locus YJL157C, strain FAR1, stronger effect = lower value 0.96 | locus YJR016C, strain ILV3, stronger effect = lower value 0.965 | locus YJR066W, strain TOR1 (second series), stronger effect = lower value 0.956 | [4] 1.02 | locus YKL048C, strain ELM1, stronger effect = lower value 0.965 | locus YKL067W, strain YNK1, stronger effect = lower value 0.959 | locus YKL101W, strain HSL1, stronger effect = lower value 0.979 | locus YKL193C, strain SDS22, stronger effect = lower value 0.963 | locus YKL203C, strain TOR2, stronger effect = lower value 0.991 | locus YLR133W, strain CKI1, stronger effect = lower value 0.968 | locus YLR403W, strain SFP1, stronger effect = lower value 0.967 | locus YML070W, strain DAK1, stronger effect = lower value 0.959 | locus YMR001C, strain CDC5, stronger effect = lower value 0.957 | locus YMR205C, strain PFK2 (second series), stronger effect = lower value 0.971 | locus YMR277W, strain FCP1, stronger effect = lower value 0.961 | locus YNL006W, strain LST8, stronger effect = lower value 0.962 | locus YNL020C, strain ARK1, stronger effect = lower value 0.971 | locus YNL161W, strain CBK1, stronger effect = lower value 0.968 | [6] 1.01 | locus YNL207W, strain RIO2, stronger effect = lower value 0.955 | locus YNL222W, strain SSU72, stronger effect = lower value 0.971 | locus YNL307C, strain MCK1 (second series), stronger effect = lower value 0.965 | locus YOL078W, strain AVO1, stronger effect = lower value 0.967 | locus YOL136C, strain PFK27, stronger effect = lower value 0.957 | locus YOR061W, strain CKA2, stronger effect = lower value 0.962 | locus YOR119C, strain RIO1, stronger effect = lower value 1.04 | [7] 0.942 | locus YOR329C, strain SCD5, stronger effect = lower value 0.959 | locus YPL031C, strain PHO85, stronger effect = lower value 0.959 | locus YPL153C, strain RAD53, stronger effect = lower value 0.963 | locus YPL204W, strain HRR25, stronger effect = lower value 0.978 | locus YPL209C, strain IPL1, stronger effect = lower value 0.963 | [8] 0.92 | locus YPR025C, strain CCL1, stronger effect = lower value 0.964 | locus YPR106W, strain ISR1, stronger effect = lower value 0.961 | locus YPR111W, strain DBF20, stronger effect = lower value 0.948 | strain NNK1, stronger effect = lower value 0.956 | strain TSCII, stronger effect = lower value 0.957
active: [5] 0.818
